Only a selection was taken, and hits are over-represented in it overall.
Pf Dd2 inh: blocks in vitro growth of P. falciparum Dd2; P. falciparum Dd2 growth, SYBR Green, 72 h; Potency, µM (top dose mostly 28.9 µM), for inactives: at the top dose activity, negative = inhibition, usual class: inhibitors; actives 4.3% (n = 120,000); AID 1347417; active means well fitted inhibition curve with a large enough effect;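 further: plate controls were DMSO vehicle for no effect and reference drug for full effect; nearly all actives have a fitted effect of over 65% in size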
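Infected erythrocytes (Dd2, 0.3% parasitemia, 2.5% hematocrit final) are added to compound in RPMI-1640/Albumax II medium, grown 72 h at 37C in low oxygen, then lysed with saponin/Triton-X containing SYBR Green and read by fluorescence.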
Numbers without * were called inactive; i = inactive; [ ] = remark or other dose. Potency means the concentration at half of the fitted maximal effect.

SMILES | Pf Dd2 inh
COc1ccc(C(=O)N[C@H]2C[C@@H](Cc3cc(CN(C)C)on3)C2(C)C)cc1 | -17%[44.1 µM]
COc1ccc(C[C@H](NC(=O)C2=C[C@@H](NC(=O)c3ccc(OC)cc3)[C@@H](O)[C@H](O)C2)C(N)=O)cc1 | 14%
Fc1ccc(OCc2nc(-c3nnn4c3COC(c3ccccc3Cl)C4)no2)cc1 (stereo not given) | -6%
CC[C@H]1CN(C(=O)Nc2cccc(C(F)(F)F)c2)CC[C@H]1CC(=O)NCc1ccccc1 | -6%
Cc1nn(-c2ccc(C(C)C)cc2)c(C)c1[C@@H]1C=C[C@@H](NC(=O)COCC(=O)O)C1 | i
COc1ccccc1CNC(=O)c1ccc2c(c1)N(C)C1CCCCN1C2=O (stereo not given) | i
COc1ccc(CNC(=O)c2cc3cn(C4CC4)cc3s2)cc1OC | i
C1CC(c2noc(C3CC3)n2)CN1 (stereo not given) | 14%[5.79 µM]
OC1(CN2CCCCC2)CCN(Cc2cccc(F)c2F)C1 (stereo not given) | i
O=C(NCc1cccc2ccccc12)C1(c2ccc(Cl)cc2)CCOCC1 | -2%
CC(=O)N1CCC(C(=O)N[C@H](Cc2ccccn2)C2CC(O)C2)CC1 (stereo not given in full) | -13%
Cc1ccc(N2C(=O)N(Cc3cc(=O)n4ccccc4n3)c3ccccc3S2(=O)=O)cc1Cl | 10µM*
COC(=O)c1c(NC(=O)c2ccc(OC)cc2OC)sc2c1CCCCC2 | 33%
CN(Cc1ccccc1)C(=O)C[C@@H]1CCNC[C@@H]1Cc1cc(-c2ccc(F)cc2)on1 | -17%[44.1 µM]
Cc1noc(-c2cccc(OC3CN(C(=O)NCc4ccc(F)cc4)C3)c2)n1 | -11%[5.79 µM]
CCn1ccc(C(=O)N[C@@H]2CN(S(C)(=O)=O)C[C@H]2CN(C)C)n1 | 33%
COc1ccc2c(c1)-c1nc(NC(=O)c3cc(Cl)ccc3OC)sc1CC2 | -2%
O=C(NC1CC1)c1ccc2c(c1)OCCN(c1cccc(OC(F)(F)F)c1)C2 | 3.5µM*
COc1ccc(NC(=O)N2C[C@@H](F)C[C@H]2C(=O)N2CCCCC2)cc1OC | -6%
Cc1ccccc1NC(=O)c1c(C)oc2ccc(O)c(CN3CCCCCC3)c12 | 2.5µM*
O=C(N1CCC2(CC1)CC(Cc1nc(-c3cccnc3)no1)CCO2)C1(c2ccccc2)CC1 (stereo not given) | 7.9µM*
COCCC1(CO)CCCN(C(=O)c2ccc3c(c2)OCC(=O)N3)C1 (stereo not given) | -2%
FC(F)(F)c1cccc(-c2cc(-c3ccncc3)c3cncn3c2)c1 | -13%[44.1 µM]
COc1ccc(-c2nnc3ccc(NC(C)C)nn23)nc1 | i
CC1=C[C@@H](CNC(=O)c2ccco2)[C@H](C(C)C)C[C@H]1CC(=O)NCc1ccccn1 | i
SMILES | Pf Dd2 inh
COc1ccc(CNC(=O)c2cc3c(n2C)CCN(Cc2ccc(F)cc2)C3)cc1 | -26%
CCCN(CCC)C(=O)CN1C(=O)NC2(CCC(C)CC2)C1=O (stereo not given) | i
COc1cccc(CC(=O)N2CC(CO)C3(CCNCC3)C2)c1 (stereo not given) | 39%
COCc1nc(-c2ccc(OC3CN(Cc4cccs4)C3)cc2)no1 | -5%
O=Cc1cccc(-c2cncnc2)c1 | 3%[44.1 µM]
c1c[nH]c(C2CCCC2)n1 | -2%[76.6 µM]
Cc1ccc(-n2nc(C)c([C@@H]3C=C[C@@H](NCc4ccc(F)cc4)C3)c2C)cc1Cl | 3.5µM*
CCC(=O)N1CCCN(S(=O)(=O)c2ccccc2)CCC(=O)NCC1 | 10%
Cc1ccccc1C(=O)N1C(C(=O)NC(C)C)COC12CCN(C(=O)c1ccc(Cl)cc1)CC2 (stereo not given) | i
O=C(Nc1ccc(C(F)(F)F)cc1)C1CCC(CNS(=O)(=O)c2cccc3nsnc23)CC1 (stereo not given) | 2.8µM*
COc1ccccc1N1CCCc2ncc(C(=O)NCCc3c[nH]c4ccccc34)cc21 | -19%[44.1 µM]
CO[C@H]1C(=O)N(C(C)C)[C@H]1C1CCN(C(=O)c2nn(C)c3ccccc23)CC1 | -10%
Cn1nccc1C(=O)N1CC(CNC(=O)c2ccccc2)C2(C1)CN(c1ccccc1)C2 (stereo not given) | 13µM*
Cc1ccc([S+](=O)([O-])c2nnn3c2nc(NCc2ccncc2)c2ccccc23)cc1 | 7%
COc1ccc(NC(=O)CCSc2nc(-c3ccco3)cc(C(F)(F)F)n2)cc1 | i
CCOC(=O)C1CCCN(S(=O)(=O)c2cc(Br)cc3c2N(C(=O)CC)CC3)C1 (stereo not given) | 3.5µM*
CNc1cc(C2CC(NS(=O)(=O)c3cc(C)sc3C)C2)nc(N)n1 (stereo not given) | 8.9µM*
COc1ccccc1-c1cc2c(nc1OC)nc(CC1CC1)n2C | 13µM*
CC(C)NC(=O)NC[C@H]1O[C@@H](CO)[C@@H](O)[C@H]1N(C)CCc1ccccn1 | -1%
CN(CCc1ccccn1)C(=O)COc1ccc(NC(=O)C2CC2)cn1 | -3%
COCCN1C(=O)[C@H]2CN(Cc3ccccc3)C[C@H]2C1=O | 99%
CN1CCC(N[C@@H]2CCC[C@@H](C(=O)NC3CC3)CC(=O)N(C)C2)CC1 | 18%[44.1 µM]
CN1C[C@@H](NC(=O)c2ccccn2)C[C@H]1c1nc(-c2ccc(Cl)cc2)no1 | i
O=C(c1cc(-c2ccccc2)n[nH]1)N1CCCC(Cc2noc(-c3cccnc3)n2)C1 (stereo not given) | -9%
COc1cc(NC(=O)N2CCCC2c2nncn2C2CCCC2)cc(OC)c1 (stereo not given) | -7%
SMILES | Pf Dd2 inh
COc1ccc(-c2cc(N3CCC(NC(=O)c4ccc(F)cc4Cl)CC3)n[nH]2)cc1 | i
CN(C)c1nc2c(c(=O)[nH]1)CCN(Cc1ccc(F)cc1Cl)CC2 | 1µM*
COc1ccc(NC(=O)Cn2cccc2-c2nc(-c3ccc4c(c3)OCO4)no2)cc1OC | -24%
COc1ccc(C(=O)Nc2ccc(-c3nnc4n3CCCCC4)cc2)cc1OC | -14%
COCCN1CCCCCC(O)c2cc(C(=O)NCC3CC3)ccc21 (stereo not given) | i
CCc1cccc(NC(=O)Nc2csc3c2CCCC3)c1 | 10µM*
CCc1cccc(NC(=O)c2cc3c(=O)oc4ccc(C)cc4c3s2)c1 | 68%
CCOc1ccc(NC(=O)Cn2cc(C(=O)c3ccc(C)cc3)c(=O)c3cc4c(cc32)OCO4)cc1 | -9%
COC(=O)[C@@H]1C[C@H](NS(=O)(=O)c2cc(OC)ccc2OC)CN1C | 13%
Cc1c(C(=O)N2CCCCCC2)c(S(=O)(=O)N(Cc2ccccc2)C(C)(C)C)c(C)n1C | 13µM*
CCc1ccc(NC(=O)CSC2=Nc3ccccc3C3=NC(CC(=O)NC4CCCCC4)C(=O)N23)cc1 (stereo not given) | i
Cc1c(CN(C)Cc2cccc3ncccc23)c(=O)n(-c2ccccc2)n1C | -4%
CC(C)c1ccc(CC(=O)N2CCCc3ncc(C(=O)NCc4ccccc4)cc32)cc1 | i
COc1cccc(CCC(=O)NCCC2CCN(C(=O)Nc3ccc(C)c(F)c3)CC2)c1 | -28%
Cn1nnnc1C1CCCN(C(=O)c2ccc(F)cc2)C1 (stereo not given) | 9%
Cc1ccccc1NS(=O)(=O)c1ccc2c(c1)NC(=O)CCS2 | -8%
